A selection: hits, their analogues and other compounds. The true share with any hit is near 1.3%.
DUSP3 inh: DUSP3 (human) phosphatase inhibition | P51452 | AID 1654 | recombinant VHR phosphatase, pNPP absorbance | inhibition, % at 13.3 µM | 290,000 compounds, 0.52% hits; in the data active = inhibition above about 50%
Target sequence (P51452 whole entry, looked up): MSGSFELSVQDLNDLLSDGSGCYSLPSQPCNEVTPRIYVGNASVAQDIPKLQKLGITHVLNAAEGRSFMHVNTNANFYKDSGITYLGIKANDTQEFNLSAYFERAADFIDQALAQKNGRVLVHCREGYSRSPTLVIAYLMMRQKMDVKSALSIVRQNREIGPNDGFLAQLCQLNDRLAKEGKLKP
CCHF vOTU inh-1: CCHFV vOTU protease inhibition. 370,000 compounds, 0.55% hits. inhibition, % at 11.5 µM. AID 651958. Pep-AMC fluorescence; also: 0% = vehicle wells with enzyme and 100% = no enzyme wells
3CLpro inhibitor: SARS-CoV 3CLpro protease inhibition; P0C6X7; recombinant SARS-CoV 3CLpro, quenched FRET peptide cleavage; inhibition, % at 6 µM; 290,000 compounds, 0.14% hits; AID 1706; in the data active = inhibition above about 12%
Mtb hypoxia rep: Mtb hypoxia fluorescent reporter inhibition; M. tuberculosis hypoxia-regulated fluorescent reporter, fluorescence; fluorescence inhibition, % (concentration not given with the values); 300,000 compounds, 0.1% hits; AID 1159583; in the data active = fluorescence inhibition mostly above about 23%, no sharp cut-off; inactive = mostly below about 17%
SSB-PriA inh: K. pneumoniae PriA-SSBct interaction inhibition | inhibition, % at 33 µM | AlphaScreen SSBct-PriA binding, biotinylated peptide | 430,000 compounds, 0.6% hits; in the data active = inhibition mostly above about 37%, no sharp cut-off; inactive = mostly below about 20%;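 also: plate controls were negative control peptide for no effect and reference peptide for full effect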
CCHF vOTU inh-2: CCHFV vOTU protease inhibition, confirmation; Recombinant CCHFV vOTU, Pep-AMC fluorescence; 1,900 compounds, 17% hits; shares compounds with CCHF vOTU inh-1; inhibition, % at 11.5 µM
Active calls of the source: *. Rule as the data show it, unless noted: active = inhibition above about 30%; inactive = the rest.

Results for COc1ccc(-c2noc(-c3cccn(CC(=O)NCc4ccccc4Cl)c3=O)n2)cc1OC ?
SSB-PriA inh: -6

What do the screens show for `Cc1cc(C)c(NC(=O)CSc2n[nH]c(=O)c3cc(-c4ccc(F)cc4)nn23)c(C)c1`?
SSB-PriA inh: -25

Results for CCCCC[C@@H](C)N1C[C@H](COCc2ccccc2)Oc2cc(N3CCC[C@@H]3CO)ccc2S1(=O)=O ?
CCHF vOTU inh-1: 33*; CCHF vOTU inh-2: 17

What do the screens show for `COc1cccc(C(C(=O)NC2CCCC2)N2CCN(c3cc(C)ccc3C)CC2)c1OC` (stereo not given)?
CCHF vOTU inh-1: 30*; CCHF vOTU inh-2: -5

How did CCOC(=O)c1oc2ccccc2c1NC(=O)Cc1ccc(F)cc1 do in these assays?
SSB-PriA inh: -3

Results for Cc1ccc(S(=O)(=O)/N=C2\C=C(NS(=O)(=O)c3ccccc3)C(=O)c3ccccc32)cc1 ?
CCHF vOTU inh-1: 51*; CCHF vOTU inh-2: 29

Results for O=C(Cc1c(F)cccc1Cl)N1CCN(c2ccc(-n3cncn3)nn2)CC1 ?
SSB-PriA inh: -7

Results for CCOC(=O)CCC(=O)N1CCS[C@H](c2ccco2)CC1 ?
SSB-PriA inh: 3

Results for CC(C)CCCCCCCCc1cccc(O)c1C(=O)O ?
CCHF vOTU inh-1: 43*; CCHF vOTU inh-2: 25

How did CNC(=O)CS(=O)(=O)C1CCN(C(=O)c2cccc3ccccc23)CC1 do in these assays?
SSB-PriA inh: -4

How did CCOc1ccc(-n2c(=S)sc3c(=O)n(-c4ccc(F)cc4)c(SCC(=O)O)nc32)cc1 do in these assays?
DUSP3 inh: -29; CCHF vOTU inh-1: 34*; 3CLpro inhibitor: 4; Mtb hypoxia rep: -3; SSB-PriA inh: -2; CCHF vOTU inh-2: -5

How did O=[N+]([O-])c1ccccc1N=Nc1ccc(O)cc1O do in these assays?
CCHF vOTU inh-1: 10; Mtb hypoxia rep: 5; SSB-PriA inh: 7

How did CCNc1ccc2noc3c2c1C(=O)c1ccccc1-3 do in these assays?
DUSP3 inh: -26; CCHF vOTU inh-1: 16; 3CLpro inhibitor: 0; Mtb hypoxia rep: 5; SSB-PriA inh: 40

Results for COC(=O)Cn1c(-c2ccc(Br)cc2)cnc1SCC(=O)Nc1nccs1 ?
SSB-PriA inh: 0

What do the screens show for `Cc1[nH][nH]c(=O)c1C(c1ccc(-c2cccc(C(=O)O)c2)o1)c1c(C)[nH][nH]c1=O`?
DUSP3 inh: 30; CCHF vOTU inh-1: 40*; 3CLpro inhibitor: 3; Mtb hypoxia rep: 2; SSB-PriA inh: -6; CCHF vOTU inh-2: -14

How did Cc1ccc([C@@H]2CC(=O)[C@@H]3CN(S(=O)(=O)c4ccc(C)cc4)[C@H](c4ccc(Cl)cc4)C[C@@H]3N2S(=O)(=O)c2ccc(Cl)cc2)cc1 do in these assays?
CCHF vOTU inh-1: 31*; CCHF vOTU inh-2: -20

Results for Cc1ccnc2ccc(C(=O)NC3CCN(c4ccccn4)C3)cc12 (stereo not given) ?
SSB-PriA inh: -2

How did O=C(Nc1nnc(SCc2ccc(Br)cc2)s1)c1ccc(C(=O)c2ccccc2)cc1 do in these assays?
SSB-PriA inh: 1

What do the screens show for `CN(CC(=O)Nc1ccc(Cl)c(C(F)(F)F)c1)C(=O)CC1Sc2ccccc2NC1=O` (stereo not given)?
DUSP3 inh: 12; CCHF vOTU inh-1: 33*; 3CLpro inhibitor: 3; Mtb hypoxia rep: 9; SSB-PriA inh: -3; CCHF vOTU inh-2: -16

How did COCCNC(=O)C(=O)NCC1CCN(Cc2ccco2)CC1 do in these assays?
SSB-PriA inh: -17

How did CCOc1cc(/C=N/Nc2nnc(C)n2N)ccc1OC(C)=O do in these assays?
DUSP3 inh: -13; CCHF vOTU inh-1: 86*; 3CLpro inhibitor: -2; CCHF vOTU inh-2: -13

What do the screens show for `COc1ccc(C(=O)CSc2ccc3nc(-c4ccccc4)cn3n2)cc1`?
SSB-PriA inh: -4

Results for O=C(O)/C(=C/c1ccc(Cl)c([N+](=O)[O-])c1)c1ccc(S(=O)(=O)N2CCCCC2)s1 ?
CCHF vOTU inh-1: 33*; Mtb hypoxia rep: 3; SSB-PriA inh: 4; CCHF vOTU inh-2: -4

How did Cc1ccc(Cl)cc1NC1=C/C(=N\S(=O)(=O)c2cccs2)c2ccccc2C1=O do in these assays?
DUSP3 inh: 17; CCHF vOTU inh-1: 96*; 3CLpro inhibitor: 6; Mtb hypoxia rep: -7; CCHF vOTU inh-2: 95*

What do the screens show for `O=[N+]([O-])c1cc(S(=O)(=O)c2ccc(O)c([N+](=O)[O-])c2)ccc1O`?
DUSP3 inh: 0; CCHF vOTU inh-1: 43*; 3CLpro inhibitor: 0; Mtb hypoxia rep: 1; SSB-PriA inh: -9; CCHF vOTU inh-2: 5

Results for O=C(O)c1ccc(NC2=C/C(=N/S(=O)(=O)c3ccccc3)c3ccccc3C2=O)cc1 ?
DUSP3 inh: 37; CCHF vOTU inh-1: 108*; 3CLpro inhibitor: 9; CCHF vOTU inh-2: 113*

Results for COc1ccc2c(c1)C(=O)N(c1ccccc1OC)C(=O)C2 ?
DUSP3 inh: -9; CCHF vOTU inh-1: 6; 3CLpro inhibitor: -2; Mtb hypoxia rep: 4; SSB-PriA inh: -12

Results for CCOc1ccc(N2CSC3=C(C#N)C(c4ccco4)CC(=O)N3C2)cc1 (stereo not given) ?
DUSP3 inh: 8; CCHF vOTU inh-1: 23; 3CLpro inhibitor: 4; Mtb hypoxia rep: 6; SSB-PriA inh: -9

How did CC(C)(C)C1CCC(OCC(O)CN2CCCC2)CC1 (stereo not given) do in these assays?
DUSP3 inh: -2; CCHF vOTU inh-1: 7; 3CLpro inhibitor: 5; Mtb hypoxia rep: 6; SSB-PriA inh: -6

What do the screens show for `COc1cc2c(cc1OC)CN(CC(=O)Nc1ccc(C)cc1)CC2`?
DUSP3 inh: -6; CCHF vOTU inh-1: 30*; 3CLpro inhibitor: -1; Mtb hypoxia rep: 8; SSB-PriA inh: -15; CCHF vOTU inh-2: -22

How did Cc1c(C(=O)N/N=C/c2ccc(-c3ccccc3[N+](=O)[O-])o2)sc(N)c1C#N do in these assays?
DUSP3 inh: -12; CCHF vOTU inh-1: 42*; 3CLpro inhibitor: -1; CCHF vOTU inh-2: -6

What do the screens show for `CN1c2ccccc2C(O)=C(C(=S)Nc2ccc(Cl)cc2)S1(=O)=O`?
DUSP3 inh: 4; CCHF vOTU inh-1: 31*; 3CLpro inhibitor: 0; Mtb hypoxia rep: 1; SSB-PriA inh: 17; CCHF vOTU inh-2: 6

How did O=C(NC(Cc1c[nH]c2ccccc12)C(=O)O)c1ccc2c(c1)OCO2 (stereo not given) do in these assays?
DUSP3 inh: 2; CCHF vOTU inh-1: -10; 3CLpro inhibitor: 0; Mtb hypoxia rep: 9; SSB-PriA inh: -1

What do the screens show for `C=CCNC(=O)C(=O)NCc1c(F)cccc1F`?
SSB-PriA inh: -10

How did COc1cc(/C=C/c2ccc3c(Br)cc(Br)c(O)c3n2)ccc1O do in these assays?
DUSP3 inh: 27; CCHF vOTU inh-1: 35*; 3CLpro inhibitor: 0; Mtb hypoxia rep: 6; SSB-PriA inh: 8; CCHF vOTU inh-2: -17

What do the screens show for `CN(C)c1ccc(-c2[nH][nH]c(=O)c2NC(=O)c2ccccn2)cc1`?
CCHF vOTU inh-1: 113*; CCHF vOTU inh-2: 2

Source: PubChem BioAssay
